# From PubChem BioAssay (NCATS)
# Records with an inconclusive call do not appear. Values without a mark were called inactive. Activity calls are given as the source filed them. Calls come from the whole dose curve; as a rule, active = well fitted cell-killing curve with a large enough effect; inconclusive = small, poorly fitted or top-dose-only effect, or effect the other way; inactive = no such curve, though single readings can be large or run the other way.
# Assay: Quantitative highthroughput screen to assess conditional lethalithy of SEM cells grown in Human Plasma-Like Medium with dialyzed fetal bovine serum (HPLM+ds) (AID 1963882); note: nearly all actives have a fitted effect of over 35% in size
# Settings: SEM B-ALL cells in HPLM+ds, CellTiter-Glo viability, 48 h; series mostly up to 45.8 µM; viability: at the top concentration
# Text: Assay Provider: Jason Cantor Ph.D.
# Department of Biochemistry
# University of Wisconsin-Madison, Madison, WI, USA
# Chemical screening studies have identified drug sensitivities across hundreds of cancer cell lines but most putative therapeutics fail to translate. Discovery and development of drug candidates in models that more accurately reflect nutrient levels in human blood is a major challenge. Here we performed high-throughput screens in conventional versus Human Plasma-Like Medium (HPLM) to identify compounds that were "missed" when screening using the artificial culture condition. Sets of conditional anticancer compounds spanned phases of clinical development and included non-oncology drugs were assessed. […] We also traced conditional phenotypes for several chemotherapeutics to availability of HPLM-specific metabolites and confirmed others for compounds whose reported targets are encoded by nonessential genes. Our findings establish generalizable strategies for exploiting conditional lethality in HPLM to reveal therapeutic candidates and mechanisms of action in cancer cells.
# Described herein are the results of each viability screens against three cell lines: NOMO1 (an acute myeloid leukemia cell line); P12-Ichikawa (a T-cell acute lymphoblastic leukemia); and SEM (a B-cell ALL). Each assay was screened using 3 different cell culture media: homemade human plasma-Like medium with 10% dialyzed fetal bovine serum (HPLM+ds); RPMI1640 with 10% untreated FBS and 5mM glucose (RPMI+s); and RPMI1640 with 10% dialyzed fetal bovine serum and 5 mM glucose (RPMI+ds).
# PROTOCOL TABLE (as described by Inglese J, Shamu CE and Guy RK. 2007)
# SEQUENCE No. (e.g., 1, 2, 3, etc.); […] (e.g., Cells, Incubation, Reagent, etc.); VALUE and DESCRIPTION.
# 1; Cells; 5 uL; white, solid bottom 1536-well Greiner assay plate.
# 2; Compounds; 23 nL; Kalypsis pin tool (Wako USA) equipped with a 1536-well pin head to transfer to the assay plates.
# 3; Incubation; 48 hours; 37C incubation.
# 4; Reagent; 3 uL; CellTiter Glo (Promega).
# 5; Incubation; 5 min, room temperature
# 6; Detection; Luminescence, Viewlux PerkinElmer.
# NOTES (numbers refer to Sequence numbers above)
# 1. Briefly, 5 ul of cell reagent was dispensed using a Multidrop Combi Dispenser. The NOMO1 and SEM cells were plated at 500 cells/well and the P12-Ichikawa line at 1000 cells/well.
# 2. After seeding the cells, 23 nL of MIPE 4.1 library compounds (in DMSO) were added to each plate using a Kalypsys 1536 Pintool dispenser. Bortezomib at final concentration of […] and DMSO were added to each plate as positive and negative controls respectively. For each screen, MIPE 4.1 compounds were added over an eleven-point concentration range […] in 3-fold dilutions.
# 3. Each plate was covered with a stainless steel gasketed lid to prevent evaporation and incubated for 48 hour at 37C, 95% relative humidity, and 5% CO2.
# 4-5. Three microliter CellTilter-GloTM luminescent substrate mix (Promega) reagent was added to the assay plate and incubated at room temperature for 5 min.
# 6. The luminescence signal was measured using a ViewLux (PerkinElmer) multiplate reader with a 2 second exposure time per plate. Data for each compound were normalized as percent viability such that measurements for DMSO and the empty well controls in each plate were defined as 100% and 0%, respectively.
# Potency is the fitted concentration of half-maximal effect.
SMILES,viability [%],Potency
C=C1C(=CC=C2CCC[C@]3(C)[C@@H]([C@H](C)CCCC(C)(C)O)CC[C@@H]23)C[C@@H](O)C[C@@H]1O,96.9,–
CCOC(=O)[C@@H](N)CCC(=O)N[C@@H](CSCc1ccccc1)C(=O)N[C@@H](C(=O)OCC)c1ccccc1,90.6,–
NC(=NCc1ccccc1)NC(=O)c1nc(Cl)c(N)nc1N,73.9,–
Cc1coc2c1C(=O)C(=O)c1c-2ccc2c(C)cccc12,76.6,–
CCOC(=O)[C@H]1O[C@H]1C(=O)N[C@@H](CC(C)C)C(=O)NCCC(C)C,96.6,–
CN(C)CC[C@H](CSc1ccccc1)Nc1ccc(S(=O)(=O)NC(=O)c2ccc(N3CCN(Cc4ccccc4-c4ccc(Cl)cc4)CC3)cc2)cc1[N+](=O)[O-],–,59 nM (active)
CO[C@@H]1[C@@H](OC(N)=O)[C@@H](O)[C@H](Oc2ccc3c(O)c(NC(=O)c4ccc(O)c(CC=C(C)C)c4)c(=O)oc3c2C)OC1(C)C,111,–
N#CC1(c2ccc(NC(=O)c3cccnc3NCc3ccncc3)cc2)CCCC1,85.5,–
CNC(=O)CN1CCC(Oc2cc3c(Nc4cccc(Cl)c4F)ncnc3cc2OC)CC1,85.1,–
CC1CNc2c(cccc2S(=O)(=O)N[C@@H](CCCN=C(N)N)C(=O)N2CC[C@@H](C)C[C@@H]2C(=O)O)C1 (stereo not given in full),87.3,–
O=C(CCCCCCC(=O)Nc1ccccc1)NO,–,3720 nM (active)
CO[C@@H](C(=O)N1Cc2[nH]nc(NC(=O)c3ccc(N4CCN(C)CC4)cc3)c2C1)c1ccccc1,–,132 nM (active)
CC(C)(C)c1[nH]cnc1C=c1[nH]c(=O)c(=Cc2ccccc2)[nH]c1=O,–,4.8 nM (active)
COc1ccc(C2(C#N)CCC(C(=O)O)CC2)cc1OC1CCCC1 (stereo not given),108,–
Cc1c(NC(=O)c2ccc(C(C)(C)C)cc2)cccc1-c1cn(C)c(=O)c(Nc2ccc(C(=O)N3CCOCC3)cc2)n1,98.9,–
COc1ccc(C(=O)CC(=O)c2ccc(C(C)(C)C)cc2)cc1,85.5,–
O=C(NC(Cc1cc(=O)[nH]c2ccccc12)C(=O)O)c1ccc(Cl)cc1 (stereo not given),103,–
Cn1c(Nc2ccc(C(F)(F)F)cc2)nc2cc(Oc3ccnc(-c4ncc(C(F)(F)F)[nH]4)c3)ccc21,–,9350 nM (active)
NC(=O)c1cccc(-c2cccc(OC(=O)NC3CCCCC3)c2)c1,76.9,–
C[C@H](CCC(=O)O)[C@H]1CC[C@H]2[C@@H]3[C@H](O)C[C@@H]4C[C@H](O)CC[C@]4(C)[C@@H]3CC[C@]12C,87.2,–

SMILES,viability [%],Potency
CN(NC(=O)CC(=O)NN(C)C(=S)c1ccccc1)C(=S)c1ccccc1,–,37.1 nM (active)
CC(C(=O)O)c1ccc2c(c1)CC(=O)c1ccccc1S2 (stereo not given),98,–
CN1CC(=O)NC1=NC(=O)Nc1cccc(Cl)c1,96.3,–
CC(C=CC=C(C)C=CC1=C(C)CCCC1(C)C)=CC=CC=C(C)C=CC=C(C)C=CC1=C(C)CCCC1(C)C,102,–
COc1cc2ncn(-c3cc(OCc4ccccc4S(C)(=O)=O)c(C#N)s3)c2cc1OC,102,–
COc1ccc2c(c1)CC[C@@H](CN(C)CC(=O)O)[C@H]2c1ccccc1,–,2350 nM (active)
COc1nc(C)nc(Cl)c1NC1=NCCN1,102,–
O=C(O)[C@@H](c1ccc(OCc2ccc3ccccc3n2)cc1)C1CCCC1,91.6,–
OC(CCN1CCCCC1)(c1ccccc1)C1CC2C=CC1C2 (stereo not given),110,–
C[C@H](NC(=O)Cc1cc(F)cc(F)c1)C(=O)N[C@H](C(=O)OC(C)(C)C)c1ccccc1,89.9,–
CCc1c2c(nc3ccc(OC(=O)N4CCC(N5CCCCC5)CC4)cc13)-c1cc3c(c(=O)n1C2)COC(=O)[C@]3(O)CC,–,2350 nM (active)
CC1=C(C(=O)O)N2C(=O)[C@@H](NC(=O)[C@H](N)C3=CCC=CC3)[C@H]2SC1,106,–
COc1cccc2c1C(=O)c1c(O)c3c(c(O)c1C2=O)C[C@@](O)(C(=O)CO)C[C@@H]3O[C@H]1C[C@H](N)[C@@H](O)[C@H](C)O1,–,2640 nM (active)
OC1CCC(Nc2ncc3nc(Nc4c(F)cc(F)cc4F)n([C@@H]4CCOC4)c3n2)CC1 (stereo not given in full),79.6,–
O=C(NC1CC1)c1cccc(-c2ccc3c(NC(=O)C4CC4)n[nH]c3c2)c1,–,16600 nM (active)
CNc1nccc(-c2cccnc2Oc2cc(C(=O)Nc3cccc(C(F)(F)F)c3)ccc2C)n1,86.9,–
Clc1ccc(-c2nc3sccn3c2C=NOCc2ccc(Cl)c(Cl)c2)cc1,114,–
Cn1c(=O)n(-c2ccc(C(C)(C)C#N)cc2)c2c3cc(-c4cnc5ccccc5c4)ccc3ncc21,–,235 nM (active)
C=C1C(=O)OC(CCCCCCCC)C1C(=O)O (stereo not given),102,–
C1CCC(C(CC2CCCCN2)C2CCCCC2)CC1 (stereo not given),–,14800 nM (active)
